Assay outcomes deposited in PubChem BioAssay by National Center for Advancing Translational Sciences (NCATS).
Pf growth 48h – inhibits P. falciparum growth in the first generation, 48 h | AID 504832 | 5.9% of 310,000 active | P. falciparum luciferase growth in erythrocytes, 48 h | Potency, µM (titrated, usually from 28.7 µM), actives largely listed as inhibitors
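Luminescence readout; reporter = integrated firefly luciferase in P. falciparum. RBC culture at 2% hematocrit, 0.1% parasitemia final, 37 C/5% CO2; decreased signal taken as growth inhibition.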
Pf growth 96h – P. falciparum growth inhibition at 96 hours; Potency, µM (doses to about 28.7 µM), hits mostly inhibitors; AID 504834; P. falciparum luciferase reporter growth, 96 h; 6.9% of 320,000 active
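Luminescence readout: decreased luciferase signal marks inhibited growth of reporter-expressing P. falciparum in infected red cells (2% hematocrit, 0.05% parasitemia final), exposed to compound two generations (96 h, 37 C, 5% CO2).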
MARV entry inh – Marburg virus entry inhibition. Marburg virus pseudotyped entry inhibition, cell reporter. Potency, µM (titrated, usually from 37.8 µM), actives largely listed as inhibitors. 1.8% of 300,000 active. AID 540276; calls by dose curve; tested in HEK293 cells
HCV inhibitor – HCV inhibition; 3.4% of 340,000 active; Huh7.5.1 HCVcc-Cre infection, luciferase reporter, 44 h; Potency, µM (highest dose often 41.8 µM), most hits filed as inhibitors
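Compounds are dispensed onto cells plated 4 h earlier at 1,000 per well, with HCVcc-Cre virus (about 0.5 moi) added next. Following 44 h of culture, luminescent signal is measured for 15 sec after 15 min with substrate at room temperature.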
HCMV antiviral – human cytomegalovirus inhibition | HFF cells, HCMV-luciferase reporter, 72 h; stronger effect = lower value | 4.5% of 410,000 active | activity change, negative = inhibition, % at 57.5 µM; in the data active = activity change below about -60%; inconclusive = no clear call, values can overlap the other calls; inactive = above about -39%
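Steps: HFFs plated, 16 h 37C; compounds added; HCMV-luciferase added to MOI 1 PFU/cell; 72 h 37C; OneGlo reagent, 5 min room temperature; luminescence read, normalized to controls.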
LASV entry inh – inhibitors of Lassa virus binding or cell entry | Potency, µM (highest dose often 37.9 µM), actives largely listed as inhibitors | Lassa virus pseudotype entry inhibition, cell reporter | 1.2% of 300,000 active; calls by dose curve; tested in HEK293 cells; also: nearly all actives have a fitted effect of over 50% in size
Each line names hits and unclear results; the compound was inactive in the other large screens; ! = a repeat was not active. Most compounds without a hit are left out; they make up all but 14% or so of the library. Unless noted, calls follow the shape of the dose curve; as a rule, active = well fitted inhibition curve with a large enough effect; inconclusive = small, poorly fitted or top-dose-only effect, or another doubt; inactive = no such curve, though single readings can be large or run the other way.

COc1ccc(CNC(=O)CCNC(=O)c2ccc(C(C)(C)C)cc2)cc1OC	Pf growth 96h inconclusive, HCMV antiviral inconclusive
Cc1c(C)n(C)c2ccc(C(=O)NCCCN3CCCCC3C)cc12 (stereo not drawn)	Pf growth 96h 6.6µM, HCMV antiviral active! (no result: MARV entry inh)
CCCOc1ccc(N2C(=O)CC(N(CCc3ccc(OC)c(OC)c3)C(=S)Nc3ccccc3)C2=O)cc1 (stereo not drawn)	Pf growth 48h 2.1µM, Pf growth 96h inconclusive, MARV entry inh inconclusive, LASV entry inh inconclusive (no result: HCMV antiviral)
Cc1noc(C)c1CSCC(=O)N1CCN(c2ccc([N+](=O)[O-])cc2)CC1	Pf growth 96h 11.7µM, MARV entry inh inconclusive, HCV inhibitor 11.2µM, HCMV antiviral inconclusive, LASV entry inh inconclusive (no result: Pf growth 48h)
COc1ccc(N(CC(=O)NCCSC2CCCCC2)S(=O)(=O)c2ccccc2)cc1OC	Pf growth 48h 13µM, Pf growth 96h inconclusive, HCV inhibitor inconclusive
O=C(CSc1nc2ccccc2nc1Cc1ccc(Cl)cc1)Nc1ccc2c(c1)OCO2	none (no result: Pf growth 48h, Pf growth 96h, MARV entry inh, HCV inhibitor)
O=S(=O)(c1cccc2nsnc12)N1CCNCC1	LASV entry inh inconclusive
CCN1/C(=C/C(C)=C/c2sc3ccccc3[n+]2CC)Sc2ccccc21	Pf growth 48h inconclusive, Pf growth 96h inconclusive, MARV entry inh 1.6µM, HCV inhibitor 1µM, HCMV antiviral -100, LASV entry inh 1.1µM
CC(=O)N1CCc2cc(S(=O)(=O)NCCC(=O)NC3CCCc4ccccc43)ccc21 (stereo not drawn)	Pf growth 48h 11.7µM
Cc1c(C(=O)NNC(=O)c2cccnc2)cccc1[N+](=O)[O-]	none (no result: Pf growth 48h, Pf growth 96h, MARV entry inh, LASV entry inh)
COc1ccccc1CNC(=O)CCn1c(=O)c2ccccc2n(CC(=O)Nc2ccc(C)cc2Cl)c1=O	none (no result: Pf growth 48h, Pf growth 96h, HCV inhibitor)
Clc1cccc(N/N=C/c2ccc(N3CCOCC3)s2)c1	Pf growth 48h inconclusive, Pf growth 96h inconclusive, HCMV antiviral -83
CN1OC[C@@H]2CN(C(=S)NCCc3ccccc3)[C@H](c3ccccc3Br)C[C@@H]21	none (no result: Pf growth 48h, Pf growth 96h, MARV entry inh, HCV inhibitor, LASV entry inh)
Cc1ccc2occ(-c3cc(-c4ccc(Cl)cc4)nc4c3COc3ccccc3-4)c(=O)c2c1	none (no result: Pf growth 48h, Pf growth 96h, HCV inhibitor)
C#CCOCCOCCOCCNc1nc(N2CCN(C(=O)CCCCCCCCCCNC(=O)[C@H](CO)n3cc(CCCSC)nn3)CC2)nc(N2CCN(C(=O)CCCCCCCCCCNC(=O)[C@H](CCCN=C(N)N)n3cc(C[C@@H](C)CC)nn3)CC2)n1	Pf growth 48h 1.5µM, Pf growth 96h 5.2µM, HCV inhibitor inconclusive (no result: MARV entry inh, HCMV antiviral, LASV entry inh)
CNC(=S)N(CCc1ccc(OC)c(OC)c1)C1CC(=O)N(c2ccccc2)C1=O (stereo not drawn)	Pf growth 48h inconclusive (no result: HCMV antiviral)
CCNc1nc2c(cnn2C)c(=O)[nH]1	none (no result: Pf growth 48h, Pf growth 96h)
O=c1c2ccccc2nc(CSc2ncnc3nc[nH]c23)n1-c1ccccc1	none (no result: Pf growth 96h)
COc1ccc([C@H]2C[C@H](O)[C@@H](n3cc(-c4ccc(F)cc4)nn3)CN2CC2CCCCC2)cc1	MARV entry inh inconclusive (no result: Pf growth 48h, Pf growth 96h, HCV inhibitor, LASV entry inh)
CC1OC(COCc2ccccc2)Cc2[nH][nH]c(=O)c21 (stereo not drawn)	none (no result: Pf growth 48h, Pf growth 96h, MARV entry inh, HCV inhibitor, LASV entry inh)
COC(=O)[C@@]1(C)[C@H]2C(=O)N(Cc3ccccc3)C(=O)[C@H]2[C@H]2CN(C)C(=NC3CCCCC3)N21	HCV inhibitor 0.56µM (no result: Pf growth 48h, Pf growth 96h, MARV entry inh, LASV entry inh)
CCOc1cc(N2CCOCC2)c(OCC)cc1NC(=O)c1cccc(S(=O)(=O)N2CCOCC2)c1	HCV inhibitor inconclusive (no result: Pf growth 48h, Pf growth 96h)
CCCNS(=O)(=O)c1cccc(C(=O)NC2CCCc3ccccc32)c1 (stereo not drawn)	LASV entry inh 18.3µM (no result: Pf growth 48h)
COc1ccc(-n2cc(CNCCc3cscn3)c(-c3ccccc3Cl)n2)cc1	Pf growth 48h inconclusive, Pf growth 96h inconclusive, MARV entry inh inconclusive
CN1CC(=O)NC1=NC(=O)C12CC3CC(CC(C3)C1)C2	Pf growth 48h inconclusive, Pf growth 96h 12µM
CCCCNC(=O)C1c2ccccc2OCC(=O)N1CCc1c[nH]c2ccccc12 (stereo not drawn)	none (no result: Pf growth 48h, Pf growth 96h, MARV entry inh, HCV inhibitor, LASV entry inh)
COC(=O)C1=C(c2ccc(OC(F)(F)F)cc2)C[C@@H]2CC[C@H]1N2C(=O)N1CCCC1	Pf growth 48h inconclusive, Pf growth 96h inconclusive, HCV inhibitor 13µM, HCMV antiviral inconclusive (no result: MARV entry inh, LASV entry inh)
O=C(Nc1ccc2nc3n(c(=O)c2c1)CCCC3)c1cc([N+](=O)[O-])ccc1F	Pf growth 96h inconclusive, MARV entry inh 7.08µM, HCV inhibitor inconclusive, LASV entry inh 3.26µM (no result: HCMV antiviral)
O=C1c2ccccc2NC2CCCCCN12 (stereo not drawn)	Pf growth 96h inconclusive
CC(=O)N1c2ccc(S(=O)(=O)N(C)CC(=O)NC(C)c3ccccc3)cc2CC1C (stereo not drawn)	Pf growth 96h 9.3µM, HCV inhibitor inconclusive
CSc1ccc(OC2(C)CCN(Cc3ccc(-c4ccccn4)cc3)C2)cc1 (stereo not drawn)	none (no result: Pf growth 48h, Pf growth 96h, MARV entry inh, HCV inhibitor, LASV entry inh)
O=S(=O)(Nc1ccc(N2CCCCC2)cc1)c1ccc(F)cc1F	Pf growth 48h inconclusive, Pf growth 96h inconclusive, HCV inhibitor inconclusive, HCMV antiviral -60
O=C(N1CCOCC1)N1CCN(S(=O)(=O)N2CCCCC2)CC1	Pf growth 96h 4.15µM
Clc1cccc(OCCCN2CCCC2)c1Cl	Pf growth 96h inconclusive, MARV entry inh inconclusive, HCV inhibitor inconclusive
COc1ccc(OC)c(S(=O)(=O)N2CCC(C(=O)N3CCN(c4ccc(F)cc4)CC3)CC2)c1	Pf growth 48h inconclusive, Pf growth 96h inconclusive, HCV inhibitor inconclusive, HCMV antiviral -62
Cc1ccc(-c2noc(-c3ccccc3NC(=O)C3CC(=O)N(c4ccccc4C)C3)n2)cc1 (stereo not drawn)	none (no result: Pf growth 48h, Pf growth 96h, HCV inhibitor)
Cc1ccc(CNc2ncnc(N)c2[N+](=O)[O-])cc1	HCMV antiviral -61.4 (no result: LASV entry inh)
C[C@H]1CC[C@H]2C(=O)O[C@H](COc3ccc(C(C)(C)C)cc3)CN2[C@H]1c1ccc(Br)cc1	LASV entry inh inconclusive (no result: Pf growth 48h, Pf growth 96h, HCV inhibitor, HCMV antiviral)
